Test results reported in the supplement of paper PMC10849652.
The full data set covers some 7,900 targets. This sample favours those with a hit. About 0.6% of all pairs of compound and target were hits.

Key:
Experiment in all cases: log2 fold change, soluble protein after heating vs DMSO (PISA); higher = thermal stabilisation; K562 cells, 10 uM, 30 min; active = over 0.2 and 3.5 SD of the protein, either way, in both replicates (recomputed)
[1] = compound: CN1CCN(CCOc2cc(OC3CCOCC3)c3c(Nc4c(Cl)ccc5c4OCO5)ncnc3c2)CC1 [saracatinib]
How it was run: (§1)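 K562 cells at 2×10^6 cells/mL were treated with 10 μM compound for 30 min. Aliquots were heated for 3 min across 48°C-58°C, pooled, and extracted in PBS with 0.5% NP-40 at 4°C; soluble protein was the supernatant after 21,000xg for 90 min. Soluble protein was quantified by TMTpro 16plex LC-MS/MS with channel sums equalised, and reported as log2 fold change in thermal stability against DMSO controls, with values from duplicates.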

[2] = compound: CN1CCN(c2nc(C3=C(c4c[nH]c5ccccc45)C(=O)NC3=O)c3ccccc3n2)CC1 [sotrastaurin]
How it was run: as §1

[3] = compound: CN1CC[C@H](c2c(O)cc(O)c3c(=O)cc(-c4ccccc4Cl)oc23)[C@H](O)C1 [alvocidib]
How it was run: as §1

[4] = compound: CN1CCc2c(c3ccccc3n2Cc2ccc(C(=O)NO)cc2)C1 [Tubastatin A]
How it was run: as §1

[5] = compound: CNC(=O)C1=CC=CC=C1NC2=NC(=NC=C2Cl)NC3=C(C=C(C=C3)N4CCOCC4)OC
How it was run: as §1

[6] = compound: CNC(=O)c1ccc(Nc2ncc(C(F)(F)F)c(NCc3nccnc3N(C)S(C)(=O)=O)n2)cc1 [defactinib]
How it was run: as §1

[7] = compound: CNCc1ccc(-c2[nH]c3cc(F)cc4c3c2CCNC4=O)cc1 [rucaparib]
How it was run: as §1

[8] = compound: CNc1nc(-c2ccc3c(N)n[nH]c3c2)cc(N2C[C@@H](C(=O)NC3CCCCC3)CC[C@H]2C)n1
How it was run: as §1

[9] = compound: COC(=O)N[C@@H](C)CNc1nccc(-c2cn(C(C)C)nc2-c2cc(Cl)cc(NS(C)(=O)=O)c2F)n1 [encorafenib]
How it was run: as §1

[10] = compound: COC(=O)[C@H](CCSC)NC(=O)C1=C(C=C(C=C1)NC[C@H](CS)N)C2=CC=CC=C2
How it was run: as §1

[11] = compound: COC1=CC=C(C=C1)CN2C=CC3=C2C=C(C=C3)C(=O)NO
How it was run: as §1

[12] = compound: CON(C)C(=O)N1N=C(c2cc(F)ccc2F)S[C@@]1(CCCN)c1ccccc1 [filanesib]
How it was run: as §1

[13] = compound: CO[C@H]1C[C@@H]2CC[C@@H](C)[C@@](O)(O2)C(=O)C(=O)N2CCCC[C@H]2C(=O)O[C@H]([C@H](C)C[C@@H]2CC[C@H](n3cnnn3)[C@H](OC)C2)CC(=O)[C@H](C)/C=C(\C)[C@@H](O)[C@@H](OC)C(=O)[C@H](C)C[C@H](C)/C=C/C=C/C=C/1C [zotarolimus]
How it was run: as §1

[14] = compound: COc1cc(C(=O)O)ccc1NC(=O)[C@@H]1N[C@@H](CC(C)(C)C)[C@](C#N)(c2ccc(Cl)cc2F)[C@H]1c1cccc(Cl)c1F [idasanutlin]
How it was run: as §1

[15] = compound: COc1cc(Nc2ncc3c(n2)-c2ccc(Cl)cc2C(c2c(F)cccc2OC)=NC3)ccc1C(=O)O [alisertib]
How it was run: as §1

[16] = compound: COc1cc2nc(-c3cc(F)ccc3O)nc(N[C@@H]3CNC[C@H]3C(C)(C)O)c2cc1OC
How it was run: as §1

[17] = compound: COc1cc2ncnc(Nc3ccc(F)c(Cl)c3)c2cc1OCCCN1CCOCC1 [gefitinib]
How it was run: as §1

[18] = compound: COc1cccc2cc(-c3nc([C@H]4CC[C@H](C(=O)O)CC4)n4ncnc(N)c34)[nH]c12
How it was run: as §1

[19] = compound: CS(=O)(=O)CCNCc1ccc(-c2ccc3ncnc(Nc4ccc(OCc5cccc(F)c5)c(Cl)c4)c3c2)o1 [lapatinib]
How it was run: as §1

[20] = compound: CS(=O)(=O)N1CCN(Cc2cc3nc(-c4cccc5[nH]ncc45)nc(N4CCOCC4)c3s2)CC1 [pictilisib]
How it was run: as §1

Measured: log2 fold change

MTMR14 (UniProt Q8NCE2)
inactive: [1] -0.037 | [2] -0.042 | [3] -0.059 | [4] 0 | [5] 0.008 | [6] -0.058 | [7] -0.017 | [8] -0.064 | [9] -0.026 | [10] 0.038 | [11] 0.007 | [12] 0.026 | [13] -0.04 | [14] 0.02 | [15] -0.04 | [16] 0.069 | [17] -0.02 | [18] 0.017 | [19] -0.075 | [20] 0.083

NPEPPS (UniProt P55786)
active: [10] 0.231 | [11] 0.22 | [13] 0.338
inactive: [1] -0.013 | [2] 0.108 | [3] -0.077 | [4] 0.012 | [5] -0.082 | [6] -0.004 | [7] 0.013 | [8] 0.075 | [9] -0.032 | [12] -0.056 | [14] -0.072 | [15] -0.017 | [16] 0.037 | [17] -0.026 | [18] 0.066 | [19] -0.002 | [20] -0.001

NSDHL (UniProt Q15738)
Chain of UniProt Q15738 (Q15738 whole entry, looked up): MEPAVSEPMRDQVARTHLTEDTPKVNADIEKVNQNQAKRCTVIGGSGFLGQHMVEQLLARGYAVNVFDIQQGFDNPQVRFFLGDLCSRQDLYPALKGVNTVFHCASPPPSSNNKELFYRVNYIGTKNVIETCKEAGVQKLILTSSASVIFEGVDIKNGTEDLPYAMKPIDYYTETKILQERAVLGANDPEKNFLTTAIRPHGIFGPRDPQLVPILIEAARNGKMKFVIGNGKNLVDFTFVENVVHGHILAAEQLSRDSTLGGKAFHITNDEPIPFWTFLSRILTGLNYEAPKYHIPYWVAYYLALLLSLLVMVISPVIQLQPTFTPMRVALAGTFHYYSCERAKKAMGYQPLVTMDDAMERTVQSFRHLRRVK
inactive: [1] -0.07 | [2] 0.043 | [3] -0.051 | [4] -0.004 | [5] 0.072 | [6] -0.037 | [7] -0.094 | [8] 0.041 | [9] -0.019 | [10] -0.021 | [11] 0.006 | [12] -0.11 | [13] 0.04 | [14] 0.208 | [15] 0.033 | [16] -0.062 | [17] 0.021 | [18] 0 | [19] 0.185 | [20] 0.023

OTULIN (UniProt Q96BN8)
Chain of UniProt Q96BN8 (Q96BN8 whole entry, looked up): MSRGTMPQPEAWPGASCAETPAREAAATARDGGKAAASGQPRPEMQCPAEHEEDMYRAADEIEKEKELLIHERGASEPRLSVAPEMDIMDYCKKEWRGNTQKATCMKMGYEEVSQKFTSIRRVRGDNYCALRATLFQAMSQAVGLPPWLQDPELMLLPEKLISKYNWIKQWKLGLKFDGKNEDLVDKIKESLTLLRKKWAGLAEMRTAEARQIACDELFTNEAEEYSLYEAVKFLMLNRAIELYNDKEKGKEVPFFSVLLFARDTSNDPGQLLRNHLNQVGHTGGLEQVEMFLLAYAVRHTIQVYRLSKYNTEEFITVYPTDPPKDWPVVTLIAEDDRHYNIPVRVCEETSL
inactive: [1] -0.029 | [2] -0.044 | [3] 0.046 | [4] 0.019 | [5] -0.009 | [6] -0.029 | [7] 0.02 | [8] -0.053 | [9] -0.012 | [10] -0.012 | [11] 0.022 | [12] -0.044 | [13] -0.024 | [14] -0.005 | [15] 0.086 | [16] 0.014 | [17] 0 | [18] -0.045 | [19] 0.048 | [20] 0.023

MRPS22 (UniProt P82650)
inactive: [1] -0.098 | [2] -0.122 | [3] -0.051 | [4] -0.006 | [5] -0.038 | [6] 0.058 | [7] 0.143 | [8] 0.169 | [9] 0.064 | [10] -0.051 | [11] 0.041 | [12] 0.05 | [13] 0.071 | [15] 0.015 | [16] 0.019 | [17] -0.017 | [18] -0.019 | [19] 0.038 | [20] -0.03
active: [14] -0.301

NAGPA (UniProt Q9UK23)
Chain of UniProt Q9UK23 (Q9UK23 whole entry, looked up): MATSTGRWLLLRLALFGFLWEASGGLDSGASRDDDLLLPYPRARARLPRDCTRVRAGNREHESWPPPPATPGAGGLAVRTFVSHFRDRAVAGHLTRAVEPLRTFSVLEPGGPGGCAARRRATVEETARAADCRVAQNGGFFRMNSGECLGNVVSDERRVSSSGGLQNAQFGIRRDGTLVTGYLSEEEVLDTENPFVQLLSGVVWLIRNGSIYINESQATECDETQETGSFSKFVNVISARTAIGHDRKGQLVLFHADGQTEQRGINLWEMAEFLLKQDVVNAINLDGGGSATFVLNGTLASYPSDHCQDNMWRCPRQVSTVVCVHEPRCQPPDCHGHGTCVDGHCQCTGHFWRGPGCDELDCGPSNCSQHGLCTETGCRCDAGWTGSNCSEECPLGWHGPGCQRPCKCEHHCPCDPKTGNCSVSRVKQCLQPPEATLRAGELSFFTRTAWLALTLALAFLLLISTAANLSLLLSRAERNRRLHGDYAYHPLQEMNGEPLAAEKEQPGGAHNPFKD
inactive: [1] -0.009 | [2] -0.017 | [3] -0.008 | [4] 0.068 | [5] 0.022 | [7] -0.132 | [8] -0.049 | [9] 0.014 | [11] -0.025 | [12] -0.046 | [13] -0.099 | [14] 0.054 | [15] -0.069 | [16] -0.044 | [17] 0.001 | [18] 0.248 | [19] 0.139 | [20] 0.134

NDUFS4 (UniProt O43181)
Chain of UniProt O43181 (O43181 whole entry, looked up): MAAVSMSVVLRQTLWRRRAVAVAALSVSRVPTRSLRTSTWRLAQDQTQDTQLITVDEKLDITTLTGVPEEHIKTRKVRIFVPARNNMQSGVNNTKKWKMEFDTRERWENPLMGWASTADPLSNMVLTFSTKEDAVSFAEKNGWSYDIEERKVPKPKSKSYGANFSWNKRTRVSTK
inactive: [1] 0.117 | [2] 0.1 | [3] 0.049 | [4] -0.082 | [5] -0.025 | [6] 0.035 | [7] 0.011 | [8] -0.074 | [9] -0.051 | [10] 0.079 | [11] -0.018 | [12] -0.019 | [13] -0.022 | [14] 0.035 | [15] -0.074 | [16] -0.077 | [17] -0.008 | [18] 0.036 | [19] 0.029 | [20] -0.122

NUP107 (UniProt P57740)
Chain of UniProt P57740 (P57740 whole entry, looked up): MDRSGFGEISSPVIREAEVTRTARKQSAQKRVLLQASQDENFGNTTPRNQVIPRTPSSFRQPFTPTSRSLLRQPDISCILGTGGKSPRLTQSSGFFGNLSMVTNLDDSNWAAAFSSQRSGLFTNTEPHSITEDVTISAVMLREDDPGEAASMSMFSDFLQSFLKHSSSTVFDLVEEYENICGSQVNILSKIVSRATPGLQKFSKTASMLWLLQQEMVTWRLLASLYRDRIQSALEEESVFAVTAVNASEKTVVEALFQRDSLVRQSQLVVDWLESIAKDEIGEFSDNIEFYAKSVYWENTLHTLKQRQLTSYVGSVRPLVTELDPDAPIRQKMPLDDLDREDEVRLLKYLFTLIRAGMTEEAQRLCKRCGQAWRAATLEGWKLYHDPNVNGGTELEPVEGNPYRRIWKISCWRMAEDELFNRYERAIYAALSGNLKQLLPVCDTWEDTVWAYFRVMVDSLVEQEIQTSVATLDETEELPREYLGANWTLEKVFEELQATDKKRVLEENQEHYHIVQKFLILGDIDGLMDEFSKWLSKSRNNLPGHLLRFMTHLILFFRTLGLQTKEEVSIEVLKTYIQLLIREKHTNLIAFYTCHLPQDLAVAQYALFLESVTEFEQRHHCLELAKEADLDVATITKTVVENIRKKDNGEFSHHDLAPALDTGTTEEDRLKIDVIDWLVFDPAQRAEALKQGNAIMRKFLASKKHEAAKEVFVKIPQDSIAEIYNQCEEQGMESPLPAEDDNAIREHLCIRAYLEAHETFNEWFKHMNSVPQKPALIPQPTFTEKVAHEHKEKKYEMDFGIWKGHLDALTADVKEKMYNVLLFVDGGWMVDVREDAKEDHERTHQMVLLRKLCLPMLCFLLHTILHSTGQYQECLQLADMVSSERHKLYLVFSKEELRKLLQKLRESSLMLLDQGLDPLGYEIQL
inactive: [1] -0.017 | [2] -0.103 | [3] -0.056 | [4] 0.067 | [5] 0.023 | [6] -0.081 | [7] 0.041 | [8] 0.02 | [9] 0.111 | [10] 0 | [11] -0.005 | [12] 0.233 | [13] 0.032 | [14] 0.026 | [15] 0.007 | [16] -0.116 | [17] -0.073 | [18] -0.04 | [19] 0.137 | [20] -0.13

NDUFB7 (UniProt P17568)
Chain of UniProt P17568 (P17568 whole entry, looked up): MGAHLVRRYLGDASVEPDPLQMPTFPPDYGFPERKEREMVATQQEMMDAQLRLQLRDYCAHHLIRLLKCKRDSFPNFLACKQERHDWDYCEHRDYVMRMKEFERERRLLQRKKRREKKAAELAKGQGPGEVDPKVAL
inactive: [1] 0.046 | [2] -0.014 | [3] -0.016 | [4] 0.016 | [5] 0.021 | [6] -0.015 | [7] -0.021 | [8] -0.011 | [9] -0.032 | [10] 0.029 | [11] -0.011 | [12] -0.023 | [13] -0.03 | [14] -0.025 | [15] -0.051 | [16] -0.077 | [17] 0 | [18] 0.002 | [19] -0.013 | [20] -0.066

MTFR1L (UniProt Q9H019)
Chain of UniProt Q9H019 (Q9H019 whole entry, looked up): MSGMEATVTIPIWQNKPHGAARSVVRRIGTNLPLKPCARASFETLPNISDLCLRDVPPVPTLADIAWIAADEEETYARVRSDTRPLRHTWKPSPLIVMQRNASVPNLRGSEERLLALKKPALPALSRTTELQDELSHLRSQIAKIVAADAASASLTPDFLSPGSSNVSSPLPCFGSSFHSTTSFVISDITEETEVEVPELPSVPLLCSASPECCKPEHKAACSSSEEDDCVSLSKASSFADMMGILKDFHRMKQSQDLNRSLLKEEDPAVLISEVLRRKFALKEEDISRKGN
inactive: [1] 0.052 | [2] -0.037 | [3] -0.106 | [4] 0.052 | [5] -0.024 | [6] -0.085 | [8] -0.054 | [10] -0.14 | [11] 0.036 | [12] -0.09 | [13] 0.037 | [14] -0.04 | [16] -0.111 | [17] 0.083 | [19] 0.044 | [20] 0.011

NA, A0A2R8Y3M9
inactive: [1] 0.171 | [2] 0.191 | [3] 0.214 | [8] -0.04 | [11] -0.086 | [12] 0.079 | [13] -0.419 | [14] 0.279 | [16] -0.123 | [17] -0.168 | [19] -0.037 | [20] -0.35

NA isoform 3 (UniProt Q4G0T1)
Chain of UniProt Q4G0T1 (Q4G0T1 whole entry, looked up): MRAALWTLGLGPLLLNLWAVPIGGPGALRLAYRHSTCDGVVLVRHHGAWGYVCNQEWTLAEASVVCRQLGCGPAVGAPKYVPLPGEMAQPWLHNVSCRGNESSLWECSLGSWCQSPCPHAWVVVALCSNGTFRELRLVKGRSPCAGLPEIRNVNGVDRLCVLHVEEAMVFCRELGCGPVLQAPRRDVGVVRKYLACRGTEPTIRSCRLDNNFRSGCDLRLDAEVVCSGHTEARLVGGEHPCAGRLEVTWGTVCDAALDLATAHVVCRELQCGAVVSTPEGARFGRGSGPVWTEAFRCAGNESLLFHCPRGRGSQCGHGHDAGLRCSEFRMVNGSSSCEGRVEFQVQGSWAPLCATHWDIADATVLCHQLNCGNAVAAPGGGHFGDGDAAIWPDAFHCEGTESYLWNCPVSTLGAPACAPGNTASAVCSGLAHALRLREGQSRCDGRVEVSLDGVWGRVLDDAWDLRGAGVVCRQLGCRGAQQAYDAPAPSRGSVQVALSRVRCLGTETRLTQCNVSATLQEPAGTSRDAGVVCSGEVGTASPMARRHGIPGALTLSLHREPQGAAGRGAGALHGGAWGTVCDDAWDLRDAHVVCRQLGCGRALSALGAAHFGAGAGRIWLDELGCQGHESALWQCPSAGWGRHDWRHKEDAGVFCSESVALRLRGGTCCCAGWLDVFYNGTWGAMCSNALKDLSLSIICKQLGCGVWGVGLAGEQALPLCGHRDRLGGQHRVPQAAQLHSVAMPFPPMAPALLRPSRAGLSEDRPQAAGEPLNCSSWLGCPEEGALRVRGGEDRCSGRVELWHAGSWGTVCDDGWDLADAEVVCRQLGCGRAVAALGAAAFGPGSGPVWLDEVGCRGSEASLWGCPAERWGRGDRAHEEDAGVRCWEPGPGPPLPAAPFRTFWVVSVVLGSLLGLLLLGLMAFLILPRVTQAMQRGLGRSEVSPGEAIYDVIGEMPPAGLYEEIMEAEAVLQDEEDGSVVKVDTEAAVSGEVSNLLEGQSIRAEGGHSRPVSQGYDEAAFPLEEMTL
inactive: [1] -0.011 | [2] 0.035 | [3] 0.039 | [4] 0.04 | [5] 0.007 | [6] 0.034 | [8] -0.053 | [10] -0.001 | [11] -0.007 | [12] 0.049 | [13] 0.044 | [14] 0.052 | [15] -0.09 | [16] 0.039 | [17] 0.016 | [18] 0.106 | [19] 0.112

NQO1 (UniProt P15559)
Chain of UniProt P15559 (P15559 whole entry, looked up): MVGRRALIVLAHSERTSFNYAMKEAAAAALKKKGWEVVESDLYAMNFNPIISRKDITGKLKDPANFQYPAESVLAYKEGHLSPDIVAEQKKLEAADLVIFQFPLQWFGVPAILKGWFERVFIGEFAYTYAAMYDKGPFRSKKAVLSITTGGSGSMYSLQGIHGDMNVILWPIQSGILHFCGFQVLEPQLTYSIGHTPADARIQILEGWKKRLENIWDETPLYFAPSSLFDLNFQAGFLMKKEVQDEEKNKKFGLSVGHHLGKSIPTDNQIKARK
inactive: [1] -0.076 | [2] -0.002 | [3] -0.108 | [4] 0.027 | [5] 0.161 | [6] -0.038 | [7] -0.077 | [8] -0.008 | [9] 0.005 | [10] -0.022 | [11] 0.062 | [12] -0.053 | [13] 0.069 | [14] -0.085 | [15] -0.094 | [16] 0.011 | [17] -0.006 | [18] 0.001 | [19] -0.017 | [20] -0.006

NIBAN1 (UniProt Q9BZQ8)
Chain of UniProt Q9BZQ8 (Q9BZQ8 whole entry, looked up): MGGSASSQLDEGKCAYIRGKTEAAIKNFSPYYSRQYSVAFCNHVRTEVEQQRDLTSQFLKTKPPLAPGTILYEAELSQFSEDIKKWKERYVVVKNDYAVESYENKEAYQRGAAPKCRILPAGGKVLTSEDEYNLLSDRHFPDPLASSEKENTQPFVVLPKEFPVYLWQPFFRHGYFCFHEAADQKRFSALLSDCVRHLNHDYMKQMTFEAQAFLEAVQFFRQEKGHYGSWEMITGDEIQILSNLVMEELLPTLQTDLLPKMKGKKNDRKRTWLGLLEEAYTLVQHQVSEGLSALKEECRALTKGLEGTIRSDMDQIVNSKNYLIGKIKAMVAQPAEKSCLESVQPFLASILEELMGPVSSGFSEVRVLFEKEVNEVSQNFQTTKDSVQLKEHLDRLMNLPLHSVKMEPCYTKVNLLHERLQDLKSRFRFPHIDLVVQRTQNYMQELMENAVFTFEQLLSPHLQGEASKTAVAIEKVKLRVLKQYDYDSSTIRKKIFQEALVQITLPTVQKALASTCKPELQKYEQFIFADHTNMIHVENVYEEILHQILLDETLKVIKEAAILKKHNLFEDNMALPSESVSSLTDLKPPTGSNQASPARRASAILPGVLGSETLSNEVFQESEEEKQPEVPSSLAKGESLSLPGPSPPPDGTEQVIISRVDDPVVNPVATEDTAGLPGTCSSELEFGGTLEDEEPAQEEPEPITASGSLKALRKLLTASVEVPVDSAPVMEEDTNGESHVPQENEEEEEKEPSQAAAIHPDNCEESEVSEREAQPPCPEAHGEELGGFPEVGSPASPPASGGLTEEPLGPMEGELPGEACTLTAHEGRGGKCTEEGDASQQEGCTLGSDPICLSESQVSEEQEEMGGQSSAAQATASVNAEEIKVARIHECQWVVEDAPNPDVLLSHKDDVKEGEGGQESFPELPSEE
inactive: [1] -0.051 | [2] -0.086 | [3] -0.037 | [4] 0.004 | [5] -0.013 | [6] -0.111 | [7] 0.08 | [8] 0.013 | [9] 0.144 | [10] -0.017 | [11] 0.055 | [12] 0.028 | [13] 0.028 | [14] -0.007 | [15] -0.052 | [16] -0.043 | [17] -0.032 | [18] -0.062 | [19] -0.015 | [20] 0

MSTO1 (UniProt Q9BUK6)
inactive: [1] 0.047 | [2] 0.025 | [3] -0.001 | [4] 0.023 | [5] -0.031 | [6] -0.045 | [7] -0.029 | [9] 0.04 | [10] 0.034 | [11] -0.022 | [12] -0.078 | [13] -0.045 | [14] -0.08 | [15] 0.007 | [16] 0.024 | [17] -0.018 | [18] 0.025 | [19] -0.009 | [20] 0.021
active: [8] 0.235

NECTIN2 isoform 2 (UniProt Q92692)
inactive: [1] 0.188 | [2] 0.288 | [5] 0.062 | [6] 0.11 | [7] -0.039 | [8] 0.158 | [9] 0.077 | [10] 0.049 | [11] 0.106 | [12] 0.094 | [14] 0.061 | [15] -0.016 | [17] -0.048 | [18] 0.093 | [20] -0.368

NOP53 (UniProt Q9NZM5)
inactive: [1] -0.063 | [2] -0.014 | [3] 0.396 | [4] 0.141 | [5] -0.019 | [6] 0.62 | [7] 0.36 | [8] 0.035 | [9] 0.174 | [10] -0.022 | [11] -0.111 | [12] 0.533 | [13] -0.008 | [14] 0.365 | [15] -0.1 | [16] 0.037 | [17] -0.127 | [18] -0.207 | [19] 0.163 | [20] -0.335
